This is a sample that favours compounds with a hit; in the whole collection about 0.38% have one here.
Rac1 wt modul – human Rac1 wildtype GTP binding, inhibitors and activators; GST-Rac1 beads, fluorescent GTP binding, flow cytometry; actives lie on both sides; 0 = cold GTP competed, 100 = untreated; hit rate 0.27% among 190,000; AID 757; GTP binding activity (% of control), % at 10 µM;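 active means GTP binding activity at least 20 points away from the 100% control level, either lower or higher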
Rab2A wt mod – changes GTP binding to wildtype dog Rab2A, up or down; P61105; GST-Rab2 wt beads, Bodipy-GTP binding, flow cytometry; GTP binding activity, % at 10 µM; hit rate 0.19% among 190,000; AID 760;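 active means GTP binding activity at least 20 points away from 100%, either lowered or raised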;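 further: 0% = beads with excess unlabeled GTP and 100% = no-compound control corrected for plate trend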
Cdc42 wt GTP – changes GTP binding to wildtype human Cdc42 | hit rate 0.2% among 190,000 | P60953 | GST-Cdc42 beads, Bodipy-GTP binding, flow cytometry; actives lie on both sides | percent activity (GTP binding), % at 10 µM;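 active means percent activity GTP binding at least 20 points away from the 100% baseline, either down as inhibitor or up as activator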;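 further: median bead fluorescence of bound Bodipy-FL-GTP at 100 nM; 0% = excess unlabeled GTP control and 100% = no compound control; below 100% means less GTP binding so inhibitor and above means activator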
Target sequence (P60953 whole entry, looked up): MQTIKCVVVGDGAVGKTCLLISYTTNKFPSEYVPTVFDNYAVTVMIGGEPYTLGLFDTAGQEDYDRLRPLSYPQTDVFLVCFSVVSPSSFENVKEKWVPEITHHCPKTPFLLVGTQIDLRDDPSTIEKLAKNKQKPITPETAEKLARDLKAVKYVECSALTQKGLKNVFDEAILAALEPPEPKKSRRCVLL
Rab7 wt GTP bind – modulators of GTP binding to dog Rab7 wildtype GTPase; GST-Rab7 beads, fluorescent GTP binding, flow cytometry; actives lie on both sides; untreated = 100%, excess cold GTP = 0%; hit rate 0.055% among 190,000; GTP binding activity (percent of control), % at 10 µM;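 active means fluorescent GTP binding to Rab7 beads changed by at least 20 points from the 100% baseline, either direction, mostly lower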;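 further: median green fluorescence of bound Bodipy-FL-GTP per Rab7 bead population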
HRas wt GTP – modulators of GTP binding to human HRas wildtype. P01112. GST-Ras wt beads, Bodipy-FL-GTP binding, flow cytometry; actives lie on both sides. GTP binding activity, % at 10 µM. hit rate 0.14% among 190,000. AID 759;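 active means GTP binding activity at least 20% away from the 100% baseline, either lowered as inhibitor or raised as activator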;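 further: 0% = unlabeled GTP competition control and 100% = no-compound control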
Target sequence (P01112 whole entry, looked up): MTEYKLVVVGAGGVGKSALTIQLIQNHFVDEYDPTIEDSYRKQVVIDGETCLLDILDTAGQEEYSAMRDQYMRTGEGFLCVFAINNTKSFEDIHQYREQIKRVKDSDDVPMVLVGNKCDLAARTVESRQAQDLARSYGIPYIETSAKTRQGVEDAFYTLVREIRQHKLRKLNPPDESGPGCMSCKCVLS
Rac1 act GTP bind – alters GTP binding to activated mutant human Rac1 | GST-Rac1 activated beads, fluorescent GTP binding, flow cytometry; actives lie on both sides; 100% means binding = to untreated wells | P63000 | percent activity (GTP binding), % at 10 µM | hit rate 0.11% among 190,000;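 active means GTP binding at least 20 percentage points away from the 100% baseline, in either direction, so actives lie on both sides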
Numbers without * were called inactive; [ ] = remark or other dose.

SMILES	Rac1 wt modul	Rab2A wt mod	Cdc42 wt GTP	Rab7 wt GTP bind	HRas wt GTP	Rac1 act GTP bind
CN1/C(=C\C=C(/C#N)C(=O)Nc2ccc(Cl)cc2)C(C)(C)c2ccccc21	116.0	133.0*[activator]	106.0	118.0	105.0	116.0
CCOc1ccccc1C(=O)Nc1cccc(-c2ccc3nncn3n2)c1	73.0*	75.0*	73.0*	92.0	78.0*	88.0
O=C(COC(=O)c1ccc2c(c1[N+](=O)[O-])C(=O)c1ccccc1C2=O)NC1CC1	70.0*	73.0*	73.0*	91.0	76.0*	83.0
Cc1nn(-c2ccc(F)cc2)c(Cl)c1/C=C(\CCC(=O)O)c1nc2ccccc2s1	72.0*	76.0*	68.0*	79.0*	80.0	65.0*
COc1cccc(NC(=O)CSc2nc3c([nH]c4ccccc43)c(=O)n2C)c1	123.0*[activator]	116.0	113.0	115.0	112.0	99.0
Cc1ccc(CN2CCN(Cc3ccc(-n4cccn4)cc3C)CC2CCO)cc1 (stereo not drawn)	101.0	96.0	96.0	97.0	97.0	97.0
Cc1cccc(OCC(=O)N/N=C/c2ccc3c(c2)OCO3)c1	82.0	83.0	77.0*	92.0	85.0	78.0*
O=S(=O)(Nc1cccc(-c2cn3cccnc3n2)c1)c1ccc(-c2ccccc2)cc1	95.0	95.0	93.0	96.0	97.0	94.0
COc1ccc(OC)c(Nc2nc(-c3sc(N)nc3C)cs2)c1	79.0*	87.0	77.0*	90.0	79.0*	88.0
O=C(CCSc1ccccn1)Nc1ccc(Br)cc1	102.0	96.0	100.0	96.0	99.0	100.0
COC(=O)c1c(N2C(=O)[C@H]3[C@@H](C2=O)[C@]2(C(=O)Nc4c2ccc(C)c4C)N2CCC[C@@H]32)sc(C)c1C	124.0*[activator]	129.0*[activator]	110.0	131.0*[activator]	123.0*[activator]	114.0
O=C(O)CCc1ccc(-c2cccs2)n1CC(=O)Nc1ccccc1C(F)(F)F	100.0	97.0	97.0	95.0	96.0	95.0
CCOC(=O)C1=NN(c2ccc(C)cc2)CC1C(=O)OC (stereo not drawn)	123.0*[activator]	97.0	118.0	95.0	96.0	97.0
NC(=O)c1nnn(-c2nonc2N)c1-c1ccc([N+](=O)[O-])cc1	103.0	101.0	100.0	102.0	98.0	96.0
CCOC(=O)c1cc2c(N)c(C(=O)c3ccc(Br)cc3)sc2[nH]c1=O	64.0*	71.0*	71.0*	90.0	74.0*	79.0*
O=C(CCCn1c(=O)[nH]c2ccc(Br)cc2c1=O)NCc1ccc(Cl)cc1	98.0	97.0	100.0	106.0	97.0	95.0
O=C(COC(=O)C1CCN(S(=O)(=O)c2ccccc2C(F)(F)F)CC1)NCc1ccc(F)cc1	104.0	98.0	98.0	102.0	98.0	103.0
CC1=Nn2c(nnc2-c2ccco2)SC1	100.0	99.0	99.0	96.0	99.0	99.0
O=[N+]([O-])c1ccccc1S(=O)(=O)NC1CCCC1	100.0	97.0	97.0	97.0	97.0	98.0
Cc1cc(C)n2nc(SCCOc3ccccc3F)nc2n1	74.0*	71.0*	66.0*	92.0	71.0*	84.0
CCCC(=O)Nc1nc(C)c(-c2csc(Nc3cc(OC)ccc3OC)n2)s1	101.0	99.0	100.0	97.0	99.0	98.0
Cc1cccc(NC(=O)CSc2nc3c([nH]c4ccccc43)c(=O)n2C)c1	104.0	101.0	99.0	115.0	103.0	97.0
O=C(O)c1cccc(S(=O)(=O)Nc2ccccc2Cl)c1	97.0	97.0	101.0	99.0	98.0	98.0
COc1cccc2c(SCC(=O)N/N=C/c3ccccc3)cc(C)nc12	96.0	97.0	99.0	99.0	94.0	95.0
Nc1c(S(=O)(=O)c2ccccc2)c2nc3ccccc3nc2n1C1CC1	78.0*	86.0	82.0	91.0	85.0	90.0
Cc1ccc(-n2c(C)nn(Cc3ccc([N+](=O)[O-])cc3)c2=O)cc1	99.0	98.0	94.0	103.0	101.0	95.0
CCN(CC)C(=S)SCC(=O)Nc1nc(=O)c2ccccc2s1	99.0	95.0	94.0	93.0	96.0	96.0
Fc1cccc(Nc2ncnc3[nH]ncc23)c1	79.0*	88.0	88.0	104.0	87.0	91.0
